INS promoter inh: TRM-6 insulin promoter activity inhibition. inhibition, % at 2 µM. TRM-6 cells (human fetal islet line), insulin promoter-eGFP reporter, imaging; reporter expression induced with tamoxifen. hit rate 0.9% among 130,000;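 active means inhibition above the mean plus 3 SD, with well images judged a real hit on visual review, cut at about 60% in these data, passing the limit was not always enough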
Ins promoter up: MIN6 insulin promoter up-regulation; MIN6 insulin promoter-GFP reporter, high-content imaging; hits give high values; z-score at 5 µM; hit rate 0.3% among 190,000;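 active means z-score above 3 at 5 µM with at least 500 cells counted in the well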
Efa HMGR inh: blocks class II HMG-CoA reductase of Enterococcus faecalis. purified E. faecalis HMGR, NADPH absorbance 340 nm kinetic. inhibition, % at 10 µM. hit rate 0.41% among 190,000;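 active means inhibition above a set limit, the median over all tested compounds plus 3 SD, cut at about 9.5% in these data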;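 further: enzyme runs in reverse so mevalonate oxidation gives rising NADPH absorbance; 0% = complete reaction with DMSO and 100% = background rate lacking mevalonate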
Autophagy HCS: alters autophagy in cells | MEF GFP-LC3 puncta imaging; test concentration mostly 10 µM | calls only at 10 µM (by protocol) | hit rate 0.98% among 190,000 | AID 463193;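 active means percentage of spot-positive cells more than 3 SD above its plate mean, without a fluorescence outlier flag or 80% toxicity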;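 further: spot-positive cell cutoff set from DMSO-treated cells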
Starred values were filed as active, the others as inactive; i = inactive; ? = inconclusive; · = not tested or not shown; + = active, no number. Compounds with a hit are over-represented: about 1.9% of the library has one in this group of screens.

SMILES	INS promoter inh	Ins promoter up	Efa HMGR inh	Autophagy HCS
c1ccc2c(CSc3ncnc4nc[nH]c34)cccc2c1	56	·	-1	i
CCOc1ccc2ccccc2c1CNCCN1CCOCC1	-45	·	10*	i
CCOC(=O)c1sc(NC(=O)COC(=O)CNC(=O)C2CCCCC2)c(C(=O)OCC)c1C	4	-0.51	1	i
Cc1nn(C(C)(C)C)c(OC(=O)C2CCCC2)c1S(=O)(=O)c1ccccc1	-12	-0.33	-1	i
FC(F)(F)c1ccc2c(c1)N1CCCC1CN2 (configuration not stated)	·	0.91	-6	+
COc1ccccc1N1CCc2c(C)nc3c(OC)cccc3c21	·	-0.71	-1	i
O=c1c2c3c(sc2nc2n1CCC2)CCC3	-75	0.44	0	i
COc1cc(NS(=O)(=O)c2ccc(C)cc2)c2ncccc2c1	·	?	-6	i
CN(C)c1ccc(/C=C2\SC(=S)N(Nc3ncc(C(F)(F)F)cc3Cl)C2=O)cc1	-63	·	-1	+
COc1ccc2c(c1)N(C)/C(=C1/SC(=NCc3ccccc3)N(c3ccccc3)C1=O)S2	-34	-0.78	4	+
O=C(/C=C/c1ccoc1)c1ccccc1O	-35	0.33	-3	i
O=C1CN(C(=O)CSc2nnc3ccccn23)c2ccccc2N1	·	-0.21	12*	i
CCCCCCOc1ccc(/C(C)=N/NC2=NCCN2)cc1[N+](=O)[O-]	21	-7.3	-5	+
CCCCN(C)Cc1cc(=O)oc2cc3c(cc12)CCCC3	·	-1.3	·	·
O=C(NCC(=O)N(Cc1cccs1)C(C(=O)NC1CCCC1)c1ccncc1)c1ccco1 (configuration not stated)	-15	0.34	33*	i
Cc1ccccc1OCc1nc2ccccc2c(=O)n1/N=C/c1cn[nH]c1-c1ccccc1	-64	-1.2	-1	+
COc1cc2c(cc1OC)C(C)N(C(=S)NC(=O)c1ccccc1)CC2 (configuration not stated)	·	·	1	i
CC1CCCC(NC(=O)COC(=O)c2ccccc2[N+](=O)[O-])C1C (configuration not stated)	·	0.44	-7	+
CCCCCCc1cc2cc(-c3nnc(-c4cc(OC)c(OC)c(OC)c4)o3)c(=O)oc2cc1O	33	10*	-5	?
Cc1cc2nc(SCC(=O)O)nc(C)c2cc1C	-25	-0.14	3	i
CN(C)C(CNC(=O)c1ccc(S(=O)(=O)N(C)C)cc1)Cc1ccccc1 (configuration not stated)	·	0.38	4	+
O=C(NCCC1=CCCCC1)C(=O)NCC(c1ccco1)N1CCN(c2ccc(F)cc2)CC1 (configuration not stated)	21	-0.11	-2	i
O=C1N=C(N2CCc3ccccc3C2)S/C1=C\c1cccc(O)c1	44	·	6	i
Cc1cc(NC(=O)c2ccc3c(c2)C(=O)N(C2CCCCC2)C3=O)no1	-7	0.31	-2	+
O=C(Nc1ccccc1)N1CCC(C(=O)N2CCN(c3ccccc3F)CC2)CC1	-100	-1.1	-1	i
SMILES	INS promoter inh	Ins promoter up	Efa HMGR inh	Autophagy HCS
Cc1cc2nnc(SCC(=O)NCc3cccs3)n2c2ccccc12	14	-0.63	-2	+
CCN(CCNC(=O)C1CCN(Cc2nc(-c3ccc(Cl)cc3)oc2C)CC1)c1ccccc1	·	-0.78	2	+
COc1ccc(-c2c(C)n([O-])c3c([n+]2=O)CCCC3)cc1OC	0	0.83	-2	+
Cc1ccc(C(=O)NCc2ccccn2)cc1Cl	·	-0.84	0	i
COc1ccc2c(c1)c(CC(=O)OCC(=O)O)c(C)n2C(=O)c1ccc(Cl)cc1	-8	0.13	-4	+
C/C(=N\NC(=O)c1ccc(NS(=O)(=O)c2cccs2)cc1)c1ccc2c(c1)OCO2	·	-0.74	-10	i
CCOC(=O)N1CCN(C(=O)CCN2C(=O)COc3ccccc32)CC1	79*	-1.1	-3	i
CC(C)N(C(=O)CSc1nnc(CSc2ncccn2)n1C)C(C)C	-24	·	2	i
O=C(CN(c1ccccc1)S(=O)(=O)c1ccccc1)N1CCOCC1	·	0.49	0	i
Fc1ccccc1CSc1nnc(-c2ccccc2)o1	-35	0.35	-7	i
CCOC(=O)c1sc2nc3c(cc2c1N)COC(C)(C)C3	81*	·	-6	i
N#Cc1nc(COc2ccc(-c3ccccc3)cc2)oc1NCCCN1CCOCC1	50	0.4	-15	i
CCOC(=O)c1noc(C)c1C(=O)Nc1nccs1	·	-0.18	-4	i
Cc1ccc(NCCc2ccc(C)nc2)cc1	75*	-0.85	1	i
CN1CCN(c2ccc(Cl)cc2NC(=O)/C=C/c2ccc(F)cc2)CC1	·	-1.7	-7	i
O=C(CN1C(=O)COc2ccc(S(=O)(=O)N3CCOCC3)cc21)NCc1ccco1	·	-0.06	·	·
N#Cc1cc2cc3c(cc2nc1SCC(=O)OC1CCCCC1)OCO3	32	-0.25	-2	i
COc1cccc(-c2nc(NCC3CCCO3)c3ccccc3n2)c1O (configuration not stated)	-12	·	3	+
CCOc1ccc(/C=N/Nc2ccc(C(F)(F)F)cc2[N+](=O)[O-])cc1O	71*	-0.74	-8	i
CCOc1ccc(NC(=O)/C(C#N)=C/c2ccc(N3CCCC3)c(C)c2)cc1	·	-0.3	4	+
C=CCSC1=NNC(c2ccc(C(C)(C)C)cc2)=NN1	·	-0.32	·	·
Cc1cccc(C)c1NC(=O)COC(=O)c1cccnc1	·	0.69	-8	+
COc1cc2c(cc1OC)C(C)N(C(C)=O)CC2 (configuration not stated)	81*	·	3	i
Cc1ccc(NC(=O)CC2=NC(=O)C(CC(=O)Nc3ccccc3F)S2)cc1 (configuration not stated)	-29	0.83	4	i
O=C(CN1CCN(c2ccc(O)cc2)CC1)Nc1cc([N+](=O)[O-])ccc1Cl	·	0.5	2	+
SMILES	INS promoter inh	Ins promoter up	Efa HMGR inh	Autophagy HCS
Cc1cc(C)nc(SCNC(=O)c2ccccc2)n1	-28	0.2	11*	i
CCOc1ccccc1NC(=O)NCCC1=CCCCC1	-32	0.43	-2	i
COc1ccc(CN(CC2CCC(C(=O)O)CC2)C(=S)Nc2ccccc2OC)cc1 (configuration not stated)	·	-0.72	-4	i
NC(=O)c1ccccc1N/C=C/C(=O)c1ccc(F)cc1	21	0.34	-8	i
Cc1nc(CNC(=O)c2ccccc2OC2CCN(S(C)(=O)=O)CC2)cs1	·	-0.4	-3	i
Nc1nonc1-n1nnc(C(=O)O)c1-c1cccs1	17	0.03	10*	i
O=C(CCN1C(=O)/C(=C/C=C/c2ccccc2)SC1=S)Nc1ccccn1	-100	0.79	-4	i
CC(C)N=C(NS(=O)(=O)c1ccccc1)C(Cl)(Cl)Cl	-22	·	4	i

From PubChem
